Screening data deposited in PubChem by Johns Hopkins Ion Channel Center.
An excerpt weighted towards active compounds, which were near 1.6% of everything screened.
KCNQ2 pot = KCNQ2 (rat) channel potentiation | B-score at 10 µM | CHO-K1 KCNQ2, FluxOR thallium flux fluorescence; active compounds read high | hit rate 0.54% among 310,000 | O88943;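 active = fluorescence ratio B-score at least 3 SD of library B-scores, with initial fluorescence B-score within 3 of them, cut at about 5.3 in these data; same plate scores as AID 2156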;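 note: B-score of peak minus minimum over baseline fluorescence ratio after K+ and Tl+ stimulus; positive B-score means potentiation of KCNQ2 with more thallium influx and brighter signal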
KCNQ2 block = inhibitors of rat KCNQ2 potassium channel | CHO-K1 KCNQ2, FluxOR thallium flux, 20 min; active compounds read low | AID 2156 | O88943 | hit rate 1.1% among 310,000 | B-score at 10 µM;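 active = fluorescence ratio B-score at most minus 3 library SDs, with starting brightness B-score within 2 library SDs, cut at about -5.5 in these data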
KCNQ2 block conf = confirmation of rat KCNQ2 potassium channel inhibitors; shares compounds with KCNQ2 block; KCNQ2-expressing cells, thallium flux, inhibition; active compounds read low; activity change, negative = inhibition, % at 10 µM; hit rate 57% among 1,000; AID 493025
KCNQ1 spec = human KCNQ1 activity in KCNQ2 inhibitor specificity screen | shares compounds with KCNQ2 block | KCNQ1-expressing cells, FluxOR thallium flux fluorescence; active compounds read low | activity change, negative = inhibition, % at 10 µM | hit rate 15% among 1,000 | AID 493026;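 active = activity change at least 3 SD of negative controls below their mean in both duplicate wells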;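 note: CHO cells stably transfected with KCNQ1 and depolarized by potassium stimulus; peak minus minimum fluorescence over baseline after thallium addition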
Target sequence (P51787 whole entry, looked up): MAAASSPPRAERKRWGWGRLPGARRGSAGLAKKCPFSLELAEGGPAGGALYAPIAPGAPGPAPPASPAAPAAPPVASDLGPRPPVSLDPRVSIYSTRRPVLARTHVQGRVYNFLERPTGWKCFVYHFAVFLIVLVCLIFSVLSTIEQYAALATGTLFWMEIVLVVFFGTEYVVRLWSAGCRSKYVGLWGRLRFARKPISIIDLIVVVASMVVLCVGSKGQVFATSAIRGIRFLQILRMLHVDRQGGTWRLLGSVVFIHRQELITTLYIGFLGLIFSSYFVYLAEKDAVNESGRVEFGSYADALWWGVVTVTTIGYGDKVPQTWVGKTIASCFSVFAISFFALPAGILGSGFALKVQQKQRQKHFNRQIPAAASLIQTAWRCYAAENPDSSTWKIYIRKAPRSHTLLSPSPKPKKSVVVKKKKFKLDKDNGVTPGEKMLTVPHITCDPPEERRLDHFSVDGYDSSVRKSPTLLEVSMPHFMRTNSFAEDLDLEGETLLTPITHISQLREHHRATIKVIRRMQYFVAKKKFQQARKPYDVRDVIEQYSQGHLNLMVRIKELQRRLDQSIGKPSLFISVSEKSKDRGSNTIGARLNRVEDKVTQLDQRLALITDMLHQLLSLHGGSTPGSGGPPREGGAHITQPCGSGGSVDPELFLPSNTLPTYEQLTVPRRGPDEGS
CHO parental ctr = counter-screen for KCNQ2 inhibitors: effect in parental CHO cells. shares compounds with KCNQ2 block. thallium flux counter-screen; active compounds read low. activity change, % at 10 µM. hit rate 14% among 1,000. AID 493029
KCNQ2 inh confirm = blocks rat KCNQ2 current in automated patch clamp; KCNQ2-expressing cells; hit rate 49% among 550; shares compounds with KCNQ2 block; calls only at 10 µM; AID 588531
Each line names hits and unclear results; the compound was inactive in the other large screens (follow-up assays come after a bar, where shown). Unless noted, the rule behind the calls is not given here.

Cc1c(C)n(C(=O)CN2CCN(c3ccccc3)CC2)c2ccccc12	KCNQ2 block -7.8 | KCNQ2 block conf inactive | KCNQ1 spec inactive | CHO parental ctr inactive
CC1CCN(Cc2nnnn2CCCC(=O)N(C)C2CCOC2)CC1 (centres undefined)	none
O=C(Nc1cccc2ccccc12)N1N=CCC1c1ccccc1 (centres undefined)	none (no result: KCNQ2 pot)
N#Cc1ccccc1Oc1ccccc1C=O	none
Cc1cc(C)c(C)c(N=Nc2nc3ccccc3n2C)c1C	none (no result: KCNQ2 pot)
CC(CC(=O)N1CCc2ccccc21)n1cccn1 (centres undefined)	none
Cc1ccc(/C=C2\SC(N3CCCCC3)=NC2=O)cc1	none
Cc1cccc(C(=O)NNC(=O)C(=O)NC(C)(C)C)c1	none
O=C(NCc1ccco1)c1csc(Nc2ccccc2Cl)n1	KCNQ2 block -8.35 | KCNQ2 block conf inactive | KCNQ1 spec inactive | CHO parental ctr inactive
N#CCOC(=O)[C@H](Cc1ccccc1)N1C(=O)c2ccccc2C1=O	none (no result: KCNQ2 pot)
CCn1cc(-c2ccccc2)c(C(=O)O)c1-c1ccc(OC)cc1	none (no result: KCNQ2 pot)
Cc1ccc(S(=O)(=O)NCc2ccccc2)cc1C(=O)N1CCCCC1	none
Cc1ccc(CNC(=O)C2CCC(=O)N2C(C)C)cc1 (centres undefined)	none (no result: KCNQ2 pot)
O=c1c2ccccc2nc(COc2ccccc2)n1/N=C/c1ccc(O)c(O)c1	none (no result: KCNQ2 pot)
CC(Oc1ccccc1)C(=O)Nc1nnc(S(=O)(=O)N(C)c2ccccc2)s1 (centres undefined)	none (no result: KCNQ2 pot)
Cc1ccc(C)c(N2CCN(C(=O)c3nn(C)c4c3CS(=O)(=O)c3ccccc3-4)CC2)c1	none (no result: KCNQ2 pot)
NC(=O)CSc1nc2c(c(=O)n1-c1ccccc1)C1(CCCCC1)Cc1ccccc1-2	none
CC(C)NC(C(=O)Nc1cc(Cl)cc(Cl)c1)c1ccccc1 (centres undefined)	KCNQ2 block -8.11 | KCNQ2 block conf -36.0% | KCNQ1 spec inactive | CHO parental ctr inactive | KCNQ2 inh confirm inactive
Cc1ccc(S(=O)(=O)NCC(=O)OCC(=O)c2ccc(Cl)s2)cc1	none (no result: KCNQ2 pot)
CCN(CC)CCCNC1CCS(=O)(=O)C1 (centres undefined)	KCNQ2 block -6.71 | KCNQ2 block conf inactive | KCNQ1 spec inactive | CHO parental ctr inactive
Cc1ccc(C)c(N2CCN(S(=O)(=O)c3c(C(=O)N4CCCCC4)c(C)n(C)c3C)CC2)c1	none (no result: KCNQ2 pot)
COc1ccc(OC)c(NC(=O)CSc2nc(=O)n(Cc3ccccn3)c3c2CCC3)c1	none
O=C(Nc1ccc(Br)c(C(F)(F)F)c1)c1ccccc1	KCNQ2 block -7.71 | KCNQ2 block conf inactive | KCNQ1 spec inactive | CHO parental ctr inactive
O=C(Sc1nnc(-c2ccccc2)o1)N1c2ccccc2Sc2ccccc21	KCNQ2 block -6.8 | KCNQ2 block conf inactive | KCNQ1 spec inactive | CHO parental ctr inactive
CCNC(=O)CSc1nnc(C2CC2)n1-c1ccccc1	none (no result: KCNQ2 pot)
O=c1oc(-c2ccccc2)nc2c1C1(CCCCC1)Cc1ccccc1-2	KCNQ2 block -8.7 | KCNQ2 block conf inactive | KCNQ1 spec inactive | CHO parental ctr inactive
COc1cc(Cl)c(NS(=O)(=O)c2cc3[nH]c(=O)c(=O)[nH]c3cc2C)c(OC)c1	none
COc1cccc(-c2nc(NCCN3CCOCC3)c3ccccc3n2)c1O	none (no result: KCNQ2 pot)
CCOc1ncccc1C(=O)OCC(=O)Nc1ccc(C(N)=O)cc1	none
CC(C)OCCCn1c(=O)c2ccccc2n2c(CCC(=O)O)nnc12	none
CCn1c(C)nc2cc(C(=O)N/N=C(\C)c3ccccc3O)ccc21	none (no result: KCNQ2 pot)
O=C(Nc1nc(-c2ccc(Cl)cc2Cl)cs1)c1ccc(OCC2CCCO2)cc1 (centres undefined)	none (no result: KCNQ2 pot)
CCOC(=O)c1cnc2c(OC)cccc2c1N1CCN(c2ccc(OC)cc2)CC1	none (no result: KCNQ2 pot)
CCc1nc2ccccc2c(C(=O)Nc2cc(C)ccc2C)c1C	KCNQ2 block -7.5 | KCNQ2 block conf inactive | KCNQ1 spec inactive | CHO parental ctr inactive
O=C(Cc1sc(Nc2ccccc2)nc1-c1ccccc1)NCc1ccccc1	KCNQ2 block -7.13 | KCNQ2 block conf inactive | KCNQ1 spec inactive | CHO parental ctr inactive
CC(C)C(c1nnnn1Cc1ccccc1)N(Cc1ccco1)Cc1cccs1 (centres undefined)	KCNQ2 block -9.03 | KCNQ2 block conf -43.5% | KCNQ1 spec -45.0% | CHO parental ctr -41.0% | KCNQ2 inh confirm inactive
